# Screening data: PubChem, National Center for Advancing Translational Sciences (NCATS)
# Pf growth 96h = inhibits malaria parasite growth, 96 h. 320,000 compounds, 6.9% hits. Potency, µM (top dose mostly 28.7 µM), for inactives: at the highest dose activity change, negative = inhibition, actives largely listed as inhibitors. P. falciparum luciferase reporter growth, 96 h; also: potency is read from the fitted curve at half-maximal effect; % is scaled to controls: 0 for no effect and ±100 for the full control effect
#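 Delayed-death screen, second-generation endpoint: infected erythrocytes, 2% hematocrit, 0.05% parasitemia final; 96 hours at 37 C, 5% CO2; luciferase detection reagent; luminescence decrease equals reduced growth.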
# LASV entry inh = blocks Lassa virus binding to or entry into cells; Lassa virus pseudotype entry inhibition, cell reporter; 300,000 compounds, 1.2% hits; Potency, µM (titrated, usually from 37.9 µM), for the others: at the highest dose activity change, negative = inhibition, most hits filed as inhibitors; calls by dose curve; tested in HEK293 cells; also: potency is read from the fitted curve at half-maximal effect; % is scaled to controls: 0 for no effect and ±100 for the full control effect; nearly all actives have a fitted effect of over 50% in size
# Marburg entry inh = Marburg virus entry inhibition; Marburg virus pseudotyped entry inhibition, cell reporter; Potency, µM (doses to about 37.8 µM), for the others: at the highest dose activity change, negative = inhibition, usual class: inhibitors; 300,000 compounds, 1.8% hits; AID 540276; calls by dose curve; tested in HEK293 cells; also: potency is read from the fitted curve at half-maximal effect; % is scaled to controls: 0 for no effect and ±100 for the full control effect
# Pf growth 48h = inhibits P. falciparum growth in the first generation, 48 h. P. falciparum luciferase growth in erythrocytes, 48 h. 310,000 compounds, 5.9% hits. AID 504832. Potency, µM (highest dose often 28.7 µM), without a hit: at the top dose activity change, negative = inhibition, most hits filed as inhibitors; also: potency is read from the fitted curve at half-maximal effect; % is scaled to controls: 0 for no effect and ±100 for the full control effect
#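 In quantitative HTS format, infected erythrocytes bearing luciferase-reporter parasites were treated for a single generation at 37 C. Luminescence after adding detection reagent served as the growth measure.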
# Cycloheximide cs = affects cycloheximide protein synthesis inhibition readout, counter-screen; cell reporter, cycloheximide protein synthesis inhibition counterscreen; max response, %; 300,000 compounds, 12% hits; AID 2314; in the data active = max response mostly above about 13%, no sharp cut-off; inactive = mostly below about 14%; also: read at 38.3 µM for the half of the compounds with a filed dose; 0% is about no effect
# Shiga inhibitor = Shiga toxin inhibition | inhibition, % at 38.7 µM | Vero cells, Shiga toxin protein synthesis inhibition reporter | 290,000 compounds, 9.2% hits; in the data active = inhibition mostly above about 28%, no sharp cut-off; inactive = mostly below about 43%; also: 0% is about no effect
# Starred values were filed as active, the others as inactive; u = inconclusive; x = not tested or not shown; + = active, no number; ! = repeats disagree; [ ] = another dose, or the depositor's remark. A selection: hits, their analogues and other compounds. The true share with any hit is near 19%. Unless noted, calls follow the shape of the dose curve; as a rule, active = well fitted inhibition curve with a large enough effect; inconclusive = small, poorly fitted or top-dose-only effect, or another doubt; inactive = no such curve, though single readings can be large or run the other way.
SMILES,Pf growth 96h,LASV entry inh,Marburg entry inh,Pf growth 48h,Cycloheximide cs,Shiga inhibitor
Cc1ccc(Sc2c(C(=O)Nc3ccc(F)cc3F)c(C(F)(F)F)nn2C)cc1,u,25%,u,u,-3,-3
CCOCCCNC(=O)CN1C(=O)/C(=C/c2ccccc2C)Sc2ccccc21,u,x,x,-27%,-1,24
O=C(O)c1cccc(NC(=S)NC(NC(=O)c2ccccc2[N+](=O)[O-])C(Cl)(Cl)Cl)c1 (stereo not drawn),-25%,x,x,-2%,7,22
Cc1ccc(CNC(=O)CCC2CCCN(Cc3c(C)nn(C(C)C)c3C)C2)o1 (stereo not drawn),8.3µM*,x,x,-3%,10,1
Cc1ccc(C)c(S(=O)(=O)Nc2nc(C)c(C(=O)Nc3ccccc3)s2)c1,0.66µM*,18%,4%,u,10,-4
O=C(COc1ccc(S(=O)(=O)Nc2ccccc2)cc1)NCc1ccncc1,90%,2.6µM*,u,1%,9,15
CCOC(=O)CNC(=O)Cn1c(C)cc2ccccc2c1=O,13%,-1%,-7%,0%,-3,-4
O=C(NCCC1=CCCCC1)C1CCCN(S(=O)(=O)c2ccc(F)cc2)C1 (stereo not drawn),36%,-23%,-13%,u,-2,-9
CCc1ccc(NS(=O)(=O)c2cc3c(cc2C)n(C)c(=O)c(=O)n3C)cc1,24%,x,x,u,-2,-2
O=C(COc1ccc(Cl)cc1)Nc1cnn(Cc2c(Cl)cccc2Cl)c1,u,-27%,u,-24%,10,2
Cc1ccc(C)c(OCC(=O)Nc2ccc(S(=O)(=O)Nc3onc(C)c3C)cc2)c1C,x,u,0%[46.1 µM],x,x,x
CN(C)c1ccc(/C=[N+](\[O-])C(C)(C)/C=N/O)cc1,u,10%,-12%,21%,1,-11
CCC1C(=O)CC(c2ccccc2)NC1c1ccccc1 (stereo not drawn),u,u,-11%,4%,-2,-1
Cc1ccc(Cc2nc(-c3ccncc3)no2)cc1,-37%[1.15 µM],-13%,14%,4%,14,54*
CC1CCCN(CC(=O)Nc2ccc(S(=O)(=O)N3CCCC3)cc2)C1 (stereo not drawn),-11%,x,-14%[46.1 µM],-19%,-4,16
O=C(Nc1ccc2ccccc2c1)c1ccc(Cl)cc1,5.2µM*,x,x,222%,41*,68*
O=C(O)C/C(=C\c1cc2c(cc1Br)OCO2)c1nc2ccccc2s1,45%,-1%[46.1 µM],-2%[46.1 µM],8%,20,-12
O=S(=O)(/C(=C\c1ccc(C(F)(F)F)cc1)c1nc2ccccc2[nH]1)c1ccccc1,x,3.5µM*,4µM*,x,x,x
COc1cc(/C=N/Nc2ccccc2)ccc1OC(=O)c1cccs1,u,-14%,-1%,-17%,35*,61
O=[N+]([O-])c1cccc(N/N=C/c2ccc(N3CCOCC3)cc2)c1,33%,4%[46.1 µM],u,67%,50*,80*
CCC(=O)NCCc1nc2cc(NC(=O)c3ccco3)ccc2n1C,u,x,u,93%,15*,44*
O=C(CSc1nc2ccccc2c(=O)[nH]1)Nc1ccccc1O,0%,-19%,6%[46.1 µM],39%,-5,-3
CC(C)Oc1ccc(S(=O)(=O)N2CCCCC2)cc1NC(=O)CN1C(=O)NC(C)(c2ccccc2)C1=O (stereo not drawn),u,x,x,u,1,-2
COc1ccc(CCNC(=O)C2Cc3ccccc3C(=O)O2)cc1 (stereo not drawn),11%,4%,-18%[46.1 µM],u,15,-12
c1ccc2c(c1)oc1c(Nc3ccc4c(c3)OCO4)ncnc12,151%,u,u,101%,45*,100*
CC(C)C(=O)Nc1nc(-c2ccc(S(=O)(=O)N3CCOCC3)cc2)cs1,-27%,-21%,17%,0%,6,-34
Cc1ccc(NC(=O)NNC(=O)c2cccs2)cc1,24%,u,u,48%,17*,38*
Cc1ccc(Nc2nnc(SCC(=O)NCCN3C(=O)CSC3=O)s2)cc1C,u,x,x,5%,15*,+
COc1ccc(NC(=O)C(OC(=O)c2ccc([N+](=O)[O-])o2)c2ccccc2)cc1Cl (stereo not drawn),50%,-4%,9%,22%,20*,18
